{"source": "PubChem BioAssay (Tox21)", "note": "Records with an inconclusive call do not appear. A number with no mark means an inactive call. The source made the active and inactive calls. Calls come from the whole dose curve. % is set by controls: 0 for no effect and ±100 for the full control effect.", "data": [{"biological_target": "Thyrotropin receptor (Homo sapiens) (UniProt P16473)", "sequence (P16473 whole entry, looked up)": "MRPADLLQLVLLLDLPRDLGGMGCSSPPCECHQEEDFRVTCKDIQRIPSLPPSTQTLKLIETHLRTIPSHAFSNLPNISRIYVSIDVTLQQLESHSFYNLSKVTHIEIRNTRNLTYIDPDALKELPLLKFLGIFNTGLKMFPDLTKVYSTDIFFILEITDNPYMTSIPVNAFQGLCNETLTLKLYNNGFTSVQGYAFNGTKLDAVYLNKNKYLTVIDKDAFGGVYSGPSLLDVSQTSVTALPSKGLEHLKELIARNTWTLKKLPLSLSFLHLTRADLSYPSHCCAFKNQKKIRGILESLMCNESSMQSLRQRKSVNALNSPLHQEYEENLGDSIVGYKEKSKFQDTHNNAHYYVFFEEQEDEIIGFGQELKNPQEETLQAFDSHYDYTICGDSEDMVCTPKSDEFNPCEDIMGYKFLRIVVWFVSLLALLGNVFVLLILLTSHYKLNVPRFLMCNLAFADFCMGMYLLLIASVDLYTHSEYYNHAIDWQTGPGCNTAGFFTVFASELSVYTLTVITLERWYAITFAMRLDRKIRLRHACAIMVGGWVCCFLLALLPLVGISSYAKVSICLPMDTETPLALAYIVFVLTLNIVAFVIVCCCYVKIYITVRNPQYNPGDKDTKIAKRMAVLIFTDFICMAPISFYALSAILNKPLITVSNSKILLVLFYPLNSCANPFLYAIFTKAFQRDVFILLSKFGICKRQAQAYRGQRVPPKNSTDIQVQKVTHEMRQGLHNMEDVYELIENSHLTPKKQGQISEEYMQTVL", "experiment": "qHTS assay to identify small molecule antagonists of the thyroid stimulating hormone receptor (TSHR) signaling pathway (AID 1259385); note: nearly all actives have a fitted effect of over 20% in size", "conditions": "TSHR-HEK293 cAMP HTRF, TSH-stimulated antagonist mode; series mostly up to 92.4 µM", "excerpt": "U.S. Tox21 Program National Center for Advancing Translational Sciences [NCATS] NIH Chemical Genomics Center [NCGC] U.S. Environmental Protection Agency [EPA] National Institutes of Environmental Health Sciences [NIEHS] National Toxicology Program [NTP] U.S. Food and Drug Administration [FDA] Tox21 Assay Overview: TSHR is the receptor for thyrotropin (thyroid stimulating hormone or TSH), a member of the glycoprotein hormone family. TSH is released by the anterior pituitary gland and is the main regulator of thyroid gland growth and development. Upon binding circulating thyrotropin, a G-protein signal cascade activates adenylyl cyclase and […] cAMP concentration is increased. cAMP is a key second messenger involved extensively in cellular signal transduction pathways associated with the majority of G-protein coupled receptors (GPCRs). The activation of these GPCRs by neurotransmitters, lipids, nucleotides, peptides and hormones results in the activation or the inhibition of plasma membrane-bound adenylate cyclase through heterotrimeric G-proteins. A cell-based TSHR assay can be used to screen chemical compounds that modulate TSHR either in agonist or antagonist mode.\nTox21 Assay Protocol Summary: TSHR-Hek293 cells were dispensed at 800 cells/4uL/well in 1536-well white plates using a Multidrop dispenser. After the assay plates were incubated at a 37C/5% CO2 incubator for 18 hrs, 23 nL of compounds dissolved in DMSO, positive controls or DMSO only was transferred to the assay plate by a pin tool, followed by 1 ul medium containing Ro20-1724. For the antagonist mode screening, 1 uL of TSH was added on the top of the cell/compound mixtures to achieve a final agonist concentration of 1.5 ng/mL. After 30 min of incubation at room temperature, 2.5 ul/well of cAMP-d2 and 2.5 ul/well of anti-cAMP-cryptate were added respectively into the assay plates using a Flying Reagent Dispenser. The plates were incubated at room temperature for 1 hr. The fluorescence intensity in the plates was measured using an Envision plate reader. Each test compound was measured at 15 concentrations and in triplicates.", "values": [{"molecule": "O=C(O)Cc1ccccc1Oc1ccc(Cl)cc1Cl", "outcome": "inactive"}, {"molecule": "CCCC(=O)C(CC)Sc1ccoc1C", "note": "(stereo not given)", "outcome": "inactive"}, {"molecule": "CC(C)(C)C(=O)CCc1ccc(Cl)cc1", "outcome": "inactive"}, {"molecule": "CN1CCN(C(=O)C2CCCCC2)CC1", "outcome": "inactive"}, {"molecule": "CCCCCCCCCCCCCCCC/C=C/C1CC(=O)OC1=O", "note": "(stereo not given)", "outcome": "inactive"}, {"molecule": "CCOC(=O)CC", "outcome": "inactive"}, {"molecule": "CN(C)CCc1c[nH]c2ccc(C[C@H]3COC(=O)N3)cc12", "outcome": "inactive"}, {"molecule": "C[C@@H]1NC(=O)[C@@H](N)CNC(=O)[C@H](C2CCNC(N)=N2)NC(=O)/C(=C/NC(N)=O)NC(=O)[C@H](CNC(=O)C[C@@H](N)CCCN)NC1=O", "note": "(stereo not given in full)", "activity change, negative = inhibition": "2.75% [at 0.349 µM]"}, {"molecule": "Cc1ccc(S(=O)(=O)NC(=O)NN2CC3CCCC3C2)cc1", "note": "(stereo not given)", "outcome": "inactive"}, {"molecule": "CC(=O)OC1CCC(C(C)(C)C)CC1", "note": "(stereo not given)", "outcome": "inactive"}, {"molecule": "CCCCCCCCCCCC(C)=O", "outcome": "inactive"}, {"molecule": "CCCCC(CC)COC(=O)CC#N", "note": "(stereo not given)", "outcome": "inactive"}, {"molecule": "CCO[Si](CC(C)C)(OCC)OCC", "outcome": "inactive"}, {"molecule": "CCCCN1C(=O)c2ccccc2C1=O", "outcome": "inactive"}, {"molecule": "Cc1cccc(N)n1", "outcome": "inactive"}, {"molecule": "CC(O)C(CO)C(C)O", "note": "(stereo not given)", "outcome": "inactive"}, {"molecule": "CCN1CCN(C(=O)N[C@@H](C(=O)N[C@@H]2C(=O)N3C(C(=O)O)=C(CSc4nnnn4C)CS[C@H]23)c2ccc(O)cc2)C(=O)C1=O", "outcome": "inactive"}, {"molecule": "Cc1ccc(Br)cc1", "outcome": "inactive"}, {"molecule": "CCCCCCCOC(C)=O", "outcome": "inactive"}, {"molecule": "CC(=O)c1ccc2ccc3ccccc3c2c1", "outcome": "inactive"}, {"molecule": "CCCCCCCCCCCCCCCC(=O)OC", "activity change, negative = inhibition": "1.93% [at 19 µM]"}, {"molecule": "CCCCCCCCS(=O)(=O)O", "outcome": "inactive"}, {"molecule": "CC(C)(C)c1ccc(C(=O)CCCCl)cc1", "outcome": "inactive"}, {"molecule": "CCO/C=C1\\N=C(c2ccccc2)OC1=O", "outcome": "inactive"}, {"molecule": "CC(=O)O[C@@H]1CC2C3CCc4cc(OC(=O)c5ccccc5)ccc4C3CCC2(C)[C@H]1OC(C)=O", "note": "(stereo not given in full)", "outcome": "inactive"}, {"molecule": "COc1cc(S(N)(=O)=O)cc(C(=O)O)c1OC", "outcome": "inactive"}, {"molecule": "C/C=C(\\C)C=O", "outcome": "inactive"}, {"molecule": "CC(CC(=O)Cl)CC(C)(C)C", "note": "(stereo not given)", "outcome": "inactive"}, {"molecule": "CC(C)C[P+](C)(CC(C)C)CC(C)C", "outcome": "inactive"}, {"molecule": "CCOc1ccccc1OCCN[C@H](C)Cc1ccc(OC)c(S(N)(=O)=O)c1", "outcome": "inactive"}, {"molecule": "COc1ccc2cc(CCC(C)=O)ccc2c1", "outcome": "inactive"}, {"molecule": "O=CN1CCCCC1", "outcome": "inactive"}, {"molecule": "CC(C)OCCO", "outcome": "inactive"}, {"molecule": "Clc1ccc2c(c1)Nc1ccccc1S2", "outcome": "inactive"}, {"molecule": "CC(C)(C)OC(=O)c1ccccc1C(=O)O", "outcome": "inactive"}, {"molecule": "CN(C)c1ccncc1", "outcome": "inactive"}, {"molecule": "CCCCNCC", "outcome": "inactive"}, {"molecule": "Nc1cc(S(=O)(=O)O)ccc1O", "outcome": "inactive"}, {"molecule": "NC(=O)CC[C@@H](N)C(=O)O", "outcome": "inactive"}, {"molecule": "CC1(C)CC(N)CC(C)(C)N1", "outcome": "inactive"}]}]}
